Laboratory results published in PubChem BioAssay (Tox21).
Records with an inconclusive call do not appear. A call without a number means that no potency is given here. Activity calls are given as the source filed them. Calls follow the shape of the dose curve; as a rule, active = well fitted activation curve with a large enough effect in the repeat runs; inconclusive = weak or mixed curves; inactive = flat fitted curve, though single readings scatter.

assay: A CellTox Green Cytotoxicity Assay to monitor cytotoxicity in HEK293 cells - 16 hour (AID 1224888); settings: CellTox Green fluorescence; series mostly up to 76.8 µM; also: nearly all actives have a fitted effect of over 35% in size
Source text: National Center for Advancing Translational Sciences [NCATS]
NIH Chemical Genomics Center [NCGC]
U.S. Environmental Protection Agency [EPA]
National Institutes of Environmental Health Sciences [NIEHS]
National Toxicology Program [NTP]
Cell-based models are critical for drug discovery. Determining the natural cytotoxic effects resulting from test compounds is an essential research activity. A CellTox Green Cytotoxicity Assay to monitor cytotoxicity in real time of continues cell culture during 40 hours of the compound treatment was used to screen Tox21 10K library compounds in Hek293 cells. CellTox Green Cytotoxicity Assay is a nonlytic, homogeneous, biofluorescent method to measure cytotoxicity in cell culture after experimental manipulation. The assay system uses a proprietary asymmetric cyanine dye that is excluded from viable cells but preferentially stains the dead cell's DNA. […] Viable cells produce no appreciable increases in fluorescence. Therefore, the fluorescence signal produced by the binding interaction with dead cell DNA is proportional to cytotoxicity.
The mixture of Hek293 cell suspension and reagents were dispensed at 600cells/6 ul/well in 1536-well tissue culture treated black solid bottom plates using a Multidrop dispenser. After the assay plates were incubated at a 37 C/5% CO2 incubator for 5 hours, 23 nL of compounds dissolved in DMSO, positive and negative controls was transferred to the assay plate by a pintool work station. The plates were incubated at 37 C for 40 hours. The fluorescence intensity were measured at 0h, 8h, 16h, 24h, 32h and 40h time points using ViewLux plate reader during compound treatment.

Row | SMILES | Potency
1 | CCOC(=O)C(C)(C)Oc1ccc(Cl)cc1 | inactive
2 | CC1(C)O[C@@H]2[C@@H](CO[C@@]3(COS(N)(=O)=O)OC(C)(C)O[C@@H]23)O1 | inactive
3 | CC(C)CC(C)CC(O)CC(C)C (stereo not given) | inactive
4 | CCCCCCCCCCCCCCCCCC(=O)OCC(O)CO (stereo not given) | inactive
5 | OCCCc1ccccc1 | inactive
6 | Cc1cccc(Nc2cc(Cl)nc(SCC(=O)O)n2)c1C | inactive
7 | C1CNCCN1 | inactive
8 | NC(=O)c1ccc([N+](=O)[O-])cc1Cl | inactive
9 | C[C@]12CC[C@@H]3c4ccc(O)cc4C[C@@H](CCCCCCCCCS(=O)CCCC(F)(F)C(F)(F)F)[C@H]3[C@@H]1CC[C@@H]2O (stereo not given in full) | inactive
10 | C#C[C@]1(O)CC[C@H]2[C@@H]3CCc4cc(O)ccc4[C@H]3CC[C@@]21C | inactive
11 | COc1cc(C=O)ccc1O | inactive
12 | CCOCCO | inactive
13 | C=C(C)C(N)=O | inactive
14 | O=c1c(-c2ccc(O)cc2)coc2cc(O)cc(O)c12 | inactive
15 | COC(=O)c1ccc(C=O)cc1 | inactive
16 | C#C[C@]1(O)CC[C@H]2[C@@H]3CCC4=CC(=O)CC[C@@H]4[C@H]3CC[C@@]21CC | inactive
17 | C[C@]12C[C@H](O)[C@H]3[C@@H](CCC4=CC(=O)CC[C@@]43C)[C@@H]1CC[C@@H]2C(=O)CO | inactive
18 | COC(=O)C1CCC(C(=O)OC)CC1 (stereo not given) | inactive
19 | Cc1cccc2ccccc12 | inactive
20 | c1ccc2[nH]c(-c3cscn3)nc2c1 | inactive

Row | SMILES | Potency
21 | OC[C@@H](O)[C@@H](O)[C@H](O)[C@H](O)CO | inactive
22 | COc1cc2c(c(OC)c1OC)-c1ccc(OC)c(=O)cc1[C@@H](NC(C)=O)CC2 | inactive
23 | CCn1cc(C(=O)O)c(=O)c2ccc(C)nc21 | inactive
24 | NCCNc1cccc2ccccc12 | inactive
25 | O=C(O)CN(CC(=O)O)CC(=O)O | inactive
26 | O=C(OCc1ccccc1)c1ccccc1 | inactive
27 | CC(C)Cc1ccc(C(C)C(=O)O)cc1 (stereo not given) | inactive
28 | Cc1ccc(O)c(-n2nc3ccccc3n2)c1 | inactive
29 | COc1ccccc1NC(=O)CC(C)=O | inactive
30 | Cc1c(N(C)C)c(=O)n(-c2ccccc2)n1C | inactive
31 | CC(C)=CCC/C(C)=C/CO | inactive
32 | NC(=O)OCC(COC(N)=O)c1ccccc1 | inactive
33 | CN/C(=C\[N+](=O)[O-])NCCSCc1ccc(CN(C)C)o1 | inactive
34 | CC(C)(C)CC(C)(C)c1ccc(O)c(-n2nc3ccccc3n2)c1 | inactive
35 | CCCCC/C(C=O)=C\c1ccccc1 | inactive
36 | Nc1ccc(N=Nc2ccccc2)c(N)n1 | inactive
37 | CC(=O)c1ccc(S(=O)(=O)NC(=O)NC2CCCCC2)cc1 | inactive
38 | COc1ccc(C(=O)c2ccccc2)c(O)c1 | inactive
39 | C=C(C)OC(C)=O | inactive
40 | CCc1cc(C(N)=S)ccn1 | inactive
